The values that follow come from PubChem BioAssay (NCATS).

Assay [1] can be described thus: AP1 Signaling Pathway (AID 357).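 Note: ME-180 reporter cells stimulated with EGF at its EC50 level; % is set by controls: 0 for no effect and ±100 for the full control effect.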 Summed up:
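AP-1-bla ME-180 cells, Opti-MEM + 0.5% dialyzed FBS, plated overnight 37 °C. Cpd titration + EC50 EGF, 5 h 37 °C. CCF4 2.5 h RT; ex 405, em 460/530 ratio → %activity, AC50.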

In assay [2] the target is Cytochrome P450 1A2 (Homo sapiens) (UniProt P05177). As to the kind of experiment: p450-cyp1a2 (AID 410; calls by dose curve;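 note: -100% = full effect of reference inhibitor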). Summed up:
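Luminescent readout of luciferin formed from Luciferin-ME by human CYP1A2; data normalized against complete inhibition by 57 uM furafylline. Enzyme 20nM, substrate 100uM at Km, 100mM KPO4 buffer, 60 min reaction at room temperature.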

The nature of assay [3]: NFAT Signaling Pathway (AID 444).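 Note: carbachol stimulus at about its EC50 of 1 µM final; % is set by controls: 0 for no effect and ±100 for the full control effect.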 The conditions noted are these: Jurkat NFAT-bla M1, carbachol, beta-lactamase ratio, 5 h; at 17.2 µM (top of the series) unless noted. Summed up:
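Read-out: CCF4 FRET ratio (460 nm/530 nm) after 1 h RT dye loading, used for %activity and AC50 from titration series. Cells: Jurkat NFAT-β-lactamase/M1 line, treated with compound plus 1 uM carbachol for 5 h, 37 °C.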

Assay [4] is described as follows: Stat Signaling Pathway (AID 446).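 Note: ME-180 cervical cancer cells given 40 pM IL-6 alongside compound; SIE-controlled beta-lactamase reporter measured as 460/530 nm FRET emission ratio; % is set by controls: 0 for no effect and ±100 for the full control effect.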 Summed up:
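Screening format detects activators and inhibitors alike: ME-180 SIE-bla cells stimulated at 40 pM IL-6 for 5 hrs with compound, then dual-emission beta-lactamase read at 405 nm excitation.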

Assay [5] concerns the target Glucocorticoid receptor (Homo sapiens) (UniProt P04150). As to the kind of experiment: GR-GFP Redistribution (AID 450;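 active = compounds whose dose series gives a full or clear partial fitted curve of increased nuclear translocation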; note: potency is the fitted concentration of half-maximal effect). The conditions noted are these: U2OS GR-GFP nuclear translocation, laser cytometry, 2 h.
For assay [6] the target is unchanged. Kind of assay: GR-EFC Redistribution (AID 451; calls by dose curve; note: potency is the fitted concentration of half-maximal effect). The conditions noted are these: CHO-K1 GR-EFC translocation, beta-gal luminescence, 2 h. Summed up:
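Translocation of GR-ED fusion to nuclear EA restores b-gal, read by luminescence after 1 h room-temperature detection. Engineered CHO-K1 biosensor cells, 1,000/well, exposed 2 h at 37 C to titrations up to 46 uM final.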

For assay [7], the target named is Mitogen-activated protein kinase 10 (Mus musculus) (UniProt Q61831). As to the kind of experiment: JNK3 AlphaScreen Assay (AID 530).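 Note: kinase came from lysate of stimulated human HepG2 cells; signal reports phosphorylation of biotinylated GST-cJun 1-79 at Ser73 with 10 µM ATP; % is set by controls: 0 for no effect and ±100 for the full control effect.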 Summed up:
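Compound titrations were preincubated 15 minutes at room temperature with substrate, antibody and pre-activated JNK3-containing HepG2 lysate. Reactions were started with 10 uM ATP and stopped with EDTA-containing bead buffer for AlphaScreen detection.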

The target in assay [8] is 3',5'-cyclic-AMP phosphodiesterase 4B (Homo sapiens) (UniProt Q07343). Kind of assay: qHTS Assay for Inhibitors of PDE-IV (AID 607; active = well fitted activation curve with a large enough effect in the main read-out, with a control signal flat, not every such curve was filed as active; note: % of control where 0% means no effect). Summed up:
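The readout is membrane depolarisation from a cAMP-sensing CNG channel, detected with a potential dye at ex 535/em 590. Cells were HEK293-derived (endogenous PDE-IV) at 1000 cells/well, titrated up to 22.9 uM final.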
Background: qHTS replaces the single test concentration by a dilution series.

Assay [9] is described as follows: qHTS Assay for Lipid Storage Modulators (AID 1519; calls by dose curve). The note with it: Drosophila S3 cells, BODIPY lipid droplet/cell ratio, laser cytometry, cells loaded with oleic acid; for activity change, negative = inhibition: at 25.7 µM (top of the series). Summed up:
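Cells seeded at 5,000 per well were treated with compounds over a concentration series and loaded with oleic acid (400 uM, as added). Lipid droplet fluorescence (488 nm excitation, 500-530 nm channel) was read by laser-scanning cytometry and normalized to 20 uM Triacsin C.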

Assay [10] has as its target Ubiquitin carboxyl-terminal hydrolase 1 (Homo sapiens) (UniProt O94782). Kind of assay: Inhibitors of USP1/UAF1: Pilot qHTS (AID 504865; active = well fitted curve in the direction sought with a large enough effect; an effect the other way counts as inactive or inconclusive;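 note: rhodamine fluorescence freed from ubiquitin-rhodamine substrate followed over time; top concentration of the series differs between compounds; % is set by controls: 0 for no effect and ±100 for the full control effect; nearly all actives have a fitted effect of over 35% in size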). Summed up:
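Enzyme-free wells gave the negative control, while test wells held 1nM USP1/UAF1 preincubated with compound for 15 min at room temperature. Ub-Rho at 150nM final started the reaction, and fluorescence at 480/540 nm was recorded kinetically.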

For assay [11], the target named is ATP-dependent 6-phosphofructokinase (Trypanosoma brucei brucei) (UniProt O15648). As to the kind of experiment: qHTS Assay to Find Inhibitors of T. brucei phosphofructokinase: hit validation (AID 492961; active = well fitted curve in the direction sought with a large enough effect; an effect the other way counts as inactive or inconclusive). An outline of the steps:
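In this biochemical qHTS validation, titrated compounds were tested against 1.25 nM PFK with 0.1 mM ATP and 0.5 mM F6P. Percent activity came from controls lacking or containing enzyme.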

The target of assay [12] is Luciferin 4-monooxygenase (Photinus pyralis) (UniProt P08659). As to the kind of experiment: Biochemical firefly luciferase enzyme assay for NPC (AID 624030; active = well fitted curve in the direction sought with a large enough effect; an effect the other way counts as inactive or inconclusive;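 note: purified P. pyralis luciferase at 10 nM with luciferin and ATP substrate; 0% = DMSO and -100% = full luciferase inhibition by PTC124 control; nearly all actives have a fitted effect of over 70% in size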). An outline of the steps: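 Direct inhibition of firefly luciferase enzyme (10 nM final, 50 mM Tris Acetate) assessed by luminescence within 5 minutes. Percent activity scaled between DMSO and PTC124 positive control, with concentration-effect curves classified by fit quality and response.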
Sequence of Luciferin 4-monooxygenase (Photinus pyralis) (P08659 whole entry, looked up): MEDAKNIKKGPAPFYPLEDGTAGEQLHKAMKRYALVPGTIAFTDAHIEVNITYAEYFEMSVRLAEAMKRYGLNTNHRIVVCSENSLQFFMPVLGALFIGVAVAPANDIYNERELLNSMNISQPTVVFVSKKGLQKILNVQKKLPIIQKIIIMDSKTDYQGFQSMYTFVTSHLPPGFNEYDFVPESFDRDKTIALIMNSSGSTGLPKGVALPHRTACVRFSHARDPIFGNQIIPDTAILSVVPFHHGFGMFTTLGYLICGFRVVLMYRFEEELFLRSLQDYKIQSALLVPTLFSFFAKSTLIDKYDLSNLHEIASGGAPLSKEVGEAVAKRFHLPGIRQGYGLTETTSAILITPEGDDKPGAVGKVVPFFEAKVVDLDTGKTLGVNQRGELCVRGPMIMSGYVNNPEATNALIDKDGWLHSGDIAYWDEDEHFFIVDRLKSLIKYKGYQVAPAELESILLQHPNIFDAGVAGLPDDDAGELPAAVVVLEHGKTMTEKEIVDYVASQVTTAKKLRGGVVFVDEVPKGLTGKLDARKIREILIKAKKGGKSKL

Assay [13] is described as follows: qHTS profiling for inhibitors of Plasmodium falciparum proliferation (AID 504749; active = well fitted curve in the direction sought with a large enough effect; an effect the other way counts as inactive or inconclusive;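 note: 0% = DMSO vehicle and full inhibition = artemisinin control; nearly all actives have a fitted effect of over 60% in size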). The note with it: P. falciparum in erythrocytes, SYBR Green DNA, 72 h, at 28.7 µM (top of the series). An outline of the steps:
(§1)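 Infected RBCs, 0.3% parasitemia/2.5% Hct final; cpd 72 h, 37 C, 5% CO2; lysis buffer with saponin/triton/SYBR Green I, o/n RT dark; FI 485/535; norm. to artemisinin (0.29 uM) and DMSO.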

The next assay relates to 3D7. Described as above. The note with it: P. falciparum in erythrocytes, SYBR Green DNA, 72 h; series mostly up to 12.8 µM. An outline of the steps: as §1
The next assay relates to C2A. The assay is described as above. The note with it: P. falciparum in erythrocytes, SYBR Green DNA, 72 h; series mostly up to 12.8 µM. Summed up: as §1
In the next assay the test system is CP217. Described as above. The conditions noted are these: P. falciparum in erythrocytes, SYBR Green DNA, 72 h; series mostly up to 12.8 µM. Summed up: as §1
A further assay has as its system CP250. Described as above. The note with it: P. falciparum in erythrocytes, SYBR Green DNA, 72 h; series mostly up to 12.8 µM. An outline of the steps:
as §1

In the next assay the test system is FAB9. The assay is described as above. The conditions noted are these: P. falciparum in erythrocytes, SYBR Green DNA, 72 h; series mostly up to 12.8 µM. Summed up:
as §1

Another assay deals with JCK. Described as above. The conditions noted are these: P. falciparum in erythrocytes, SYBR Green DNA, 72 h; series mostly up to 12.8 µM. Summed up:
as §1

A further assay has as its system PC49. Described as above. The conditions noted are these: P. falciparum in erythrocytes, SYBR Green DNA, 72 h; series mostly up to 12.8 µM. Summed up:
as §1

Where [14] appears, read: measured here: cell count channel max response.
The mark [15] stands for this setting: measured here: lipid channel max response.

Records with an inconclusive call do not appear. Calls of active or inactive are those of the source. Unless noted, calls come from the whole dose curve; as a rule, active = well fitted curve in either direction with a large enough effect (not every such curve was filed as active); inconclusive = small, poorly fitted or top-dose-only effect, or another doubt; inactive = flat fitted curve, though single readings scatter.

Sequence of Ubiquitin carboxyl-terminal hydrolase 1 (Homo sapiens) (O94782 whole entry, looked up): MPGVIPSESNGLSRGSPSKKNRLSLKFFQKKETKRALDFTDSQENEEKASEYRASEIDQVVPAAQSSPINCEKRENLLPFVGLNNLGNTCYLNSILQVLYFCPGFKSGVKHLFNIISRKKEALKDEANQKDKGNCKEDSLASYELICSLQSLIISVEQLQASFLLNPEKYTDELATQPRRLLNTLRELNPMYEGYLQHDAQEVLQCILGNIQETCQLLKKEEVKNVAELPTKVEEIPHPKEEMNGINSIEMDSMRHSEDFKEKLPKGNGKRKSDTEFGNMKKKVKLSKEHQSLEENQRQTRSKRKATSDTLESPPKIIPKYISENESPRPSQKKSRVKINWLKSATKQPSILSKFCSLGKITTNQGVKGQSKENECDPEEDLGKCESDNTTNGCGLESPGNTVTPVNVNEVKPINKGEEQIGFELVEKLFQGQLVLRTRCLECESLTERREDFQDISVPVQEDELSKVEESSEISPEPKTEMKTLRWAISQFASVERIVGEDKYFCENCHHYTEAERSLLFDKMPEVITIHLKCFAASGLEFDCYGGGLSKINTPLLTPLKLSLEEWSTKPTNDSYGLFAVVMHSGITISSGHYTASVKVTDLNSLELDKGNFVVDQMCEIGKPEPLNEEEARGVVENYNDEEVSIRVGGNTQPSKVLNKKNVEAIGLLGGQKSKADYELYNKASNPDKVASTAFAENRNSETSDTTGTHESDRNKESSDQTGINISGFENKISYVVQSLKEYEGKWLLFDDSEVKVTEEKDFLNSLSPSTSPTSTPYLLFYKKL
Sequence of 3',5'-cyclic-AMP phosphodiesterase 4B (Homo sapiens) (Q07343 whole entry, looked up): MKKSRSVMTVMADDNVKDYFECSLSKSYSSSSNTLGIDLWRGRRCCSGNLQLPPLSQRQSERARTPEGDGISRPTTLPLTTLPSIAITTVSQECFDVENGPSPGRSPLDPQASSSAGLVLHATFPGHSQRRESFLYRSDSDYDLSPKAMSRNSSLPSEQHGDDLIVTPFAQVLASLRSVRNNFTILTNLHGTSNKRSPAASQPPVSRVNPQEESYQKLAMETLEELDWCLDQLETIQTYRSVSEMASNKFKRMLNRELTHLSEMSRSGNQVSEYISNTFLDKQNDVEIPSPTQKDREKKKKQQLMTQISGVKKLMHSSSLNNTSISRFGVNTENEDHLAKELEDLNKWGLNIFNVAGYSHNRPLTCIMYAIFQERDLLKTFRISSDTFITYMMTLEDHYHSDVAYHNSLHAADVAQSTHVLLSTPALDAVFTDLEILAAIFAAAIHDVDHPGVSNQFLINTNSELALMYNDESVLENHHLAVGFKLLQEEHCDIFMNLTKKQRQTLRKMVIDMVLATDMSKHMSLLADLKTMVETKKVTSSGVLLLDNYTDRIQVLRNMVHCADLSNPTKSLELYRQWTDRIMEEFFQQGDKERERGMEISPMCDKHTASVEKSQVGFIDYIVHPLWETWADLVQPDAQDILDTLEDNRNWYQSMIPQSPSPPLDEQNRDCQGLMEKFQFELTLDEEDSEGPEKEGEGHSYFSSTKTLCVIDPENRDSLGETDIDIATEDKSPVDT
Sequence of Glucocorticoid receptor (Homo sapiens) (P04150 whole entry, looked up): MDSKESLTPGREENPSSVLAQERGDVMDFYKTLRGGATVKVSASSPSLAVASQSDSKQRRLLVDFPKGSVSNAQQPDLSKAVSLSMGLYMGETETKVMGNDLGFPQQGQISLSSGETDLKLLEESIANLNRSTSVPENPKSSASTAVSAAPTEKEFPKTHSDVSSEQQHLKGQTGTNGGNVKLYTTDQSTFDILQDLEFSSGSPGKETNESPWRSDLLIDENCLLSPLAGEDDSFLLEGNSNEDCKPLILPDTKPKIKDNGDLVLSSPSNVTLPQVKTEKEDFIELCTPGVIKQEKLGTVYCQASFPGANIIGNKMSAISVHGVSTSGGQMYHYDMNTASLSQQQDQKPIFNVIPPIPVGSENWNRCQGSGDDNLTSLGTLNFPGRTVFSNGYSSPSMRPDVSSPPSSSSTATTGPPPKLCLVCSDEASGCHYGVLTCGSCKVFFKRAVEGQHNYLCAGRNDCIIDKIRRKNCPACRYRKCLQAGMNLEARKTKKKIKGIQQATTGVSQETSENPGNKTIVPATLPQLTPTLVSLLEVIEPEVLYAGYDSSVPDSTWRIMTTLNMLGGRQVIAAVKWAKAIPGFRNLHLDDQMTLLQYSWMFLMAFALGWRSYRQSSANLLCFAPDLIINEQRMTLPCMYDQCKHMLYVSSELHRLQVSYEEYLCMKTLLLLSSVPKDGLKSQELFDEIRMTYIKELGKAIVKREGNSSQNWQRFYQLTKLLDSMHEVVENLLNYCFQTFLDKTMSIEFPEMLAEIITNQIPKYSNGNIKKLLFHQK
Sequence of Cytochrome P450 1A2 (Homo sapiens) (P05177 whole entry, looked up): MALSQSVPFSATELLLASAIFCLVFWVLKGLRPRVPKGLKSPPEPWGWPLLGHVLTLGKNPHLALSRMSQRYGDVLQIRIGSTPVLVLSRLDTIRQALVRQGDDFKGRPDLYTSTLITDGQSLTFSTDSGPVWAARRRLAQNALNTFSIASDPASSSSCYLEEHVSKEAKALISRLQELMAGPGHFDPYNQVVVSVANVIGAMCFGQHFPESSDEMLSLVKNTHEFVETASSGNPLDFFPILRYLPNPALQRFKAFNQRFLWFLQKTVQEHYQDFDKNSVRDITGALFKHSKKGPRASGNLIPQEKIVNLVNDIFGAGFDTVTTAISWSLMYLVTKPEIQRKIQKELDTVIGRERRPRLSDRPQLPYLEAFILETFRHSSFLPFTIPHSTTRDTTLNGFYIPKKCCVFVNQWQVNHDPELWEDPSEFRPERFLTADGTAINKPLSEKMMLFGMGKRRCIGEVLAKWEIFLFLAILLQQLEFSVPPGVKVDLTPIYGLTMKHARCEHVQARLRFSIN
Sequence of ATP-dependent 6-phosphofructokinase (Trypanosoma brucei brucei) (O15648 whole entry, looked up): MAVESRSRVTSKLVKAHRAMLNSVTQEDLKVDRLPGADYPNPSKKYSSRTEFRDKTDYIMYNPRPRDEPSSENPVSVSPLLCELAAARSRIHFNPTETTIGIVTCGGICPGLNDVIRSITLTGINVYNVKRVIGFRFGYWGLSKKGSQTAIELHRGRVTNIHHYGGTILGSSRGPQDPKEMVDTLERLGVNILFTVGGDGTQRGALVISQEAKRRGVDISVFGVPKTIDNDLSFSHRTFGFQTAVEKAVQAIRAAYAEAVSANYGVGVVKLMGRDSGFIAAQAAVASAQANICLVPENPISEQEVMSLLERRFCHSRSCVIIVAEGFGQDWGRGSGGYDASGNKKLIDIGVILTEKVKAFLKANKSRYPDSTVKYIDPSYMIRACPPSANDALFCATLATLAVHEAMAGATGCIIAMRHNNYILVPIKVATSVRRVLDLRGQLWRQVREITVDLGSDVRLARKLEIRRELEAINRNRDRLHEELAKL

On to `C[N+]1(C)C[C@@H](O)C[C@@H]1C(=O)[O-]`, for which the outcome in [1], in assay [4] and in assay [8] was inactive. Further, the Potency result in [2], in assay [7] and in assay [10] was “inactive” in each case. The activity change, negative = inhibition was -11.1% (inactive) in [3] and -1.53% (inactive) in [9]. For the same molecule, the Potency in [5] and in assay [6] was > 20.6 µM (inactive) each time. In addition, the max response in [9] (setting [14]) was -1.48%; in assay [9] (setting [15]) it was -3.42%.
On to `C[C@@]12CC[C@@H]3c4ccc(O)cc4CC[C@H]3[C@H]1C[C@@H](O)[C@H]2O`, for which the call in assay [1], in assay [4] and in [8] was inactive. Moreover, the Potency entry in [2] and in assay [10] was “inactive” each time. Also, the activity change, negative = inhibition in assay [3] is -13% (inactive); in [9], -1.89% (inactive). The Potency in [5] and in assay [6] was > 20.6 µM (inactive) throughout. For the same molecule, the max response in [9] (setting [14]) is -5.07%; in assay [9] (setting [15]), -7.07%.
For the molecule `C[C@H](CCC(=O)NCC(=O)O)[C@H]1CC[C@H]2[C@H]3[C@@H](C[C@@H](O)[C@]12C)[C@]1(C)CC[C@H](O)C[C@@H]1C[C@@H]3O`, the result in [1], in assay [4] and in assay [8] was inactive. Further, the Potency result in assay [2] and in assay [10] was “inactive” in each case. Also, the activity change, negative = inhibition in assay [3] is 15.3% (inactive); in assay [9], 0.864% (inactive). Besides, the Potency in assay [5] and in assay [6] was > 20.6 µM (inactive) in each case. The max response in assay [9] (setting [14]) was -1.04%; in assay [9] (setting [15]), -0.773%.
`CN(C)CCCO[C@H]1[C@@H]2OC(C)(C)O[C@@H]2O[C@@H]1[C@H](O)CO`: the call in [1], in assay [4] and in assay [8] was inactive. Moreover, the Potency result in assay [2] and in assay [10] was “inactive” in each case. Moreover, the activity change, negative = inhibition in [3] is -2.11% (inactive); in assay [9], 0.679% (inactive). Also, the Potency in [5] and in assay [6] was > 20.6 µM (inactive) throughout. Further, the results for the max response in assay [9] (setting [14]) and in assay [9] (setting [15]) were -1.4% and -0.368%, respectively.
As to `CCOC(=O)[C@H](CCc1ccccc1)N[C@@H](C)C(=O)N1[C@H](C(=O)O)C[C@H]2CCC[C@@H]21`, the result in assay [1], in [4], in [8] and in assay [11] was inactive. Moreover, the Potency result (in assay [2]; in [7]; in assay [12]; with 3D7; with C2A; in the assay on CP217) was “inactive” in each case. Besides, the Potency result in the assay on CP250, in the assay on FAB9, with JCK and in the assay with PC49 was “inactive” each time. The values for the activity change, negative = inhibition in assay [3] and in [9] were -18.7% (inactive) and -3.49% (inactive), respectively. The Potency in assay [5] is > 20.6 µM (inactive). The max response was -8.48% in assay [9] (setting [14]) and -7.94% in assay [9] (setting [15]). In addition, the activity, negative = inhibition was 14.3% (inactive) in assay [13] (parasite line A) and 4.68% (inactive) in assay [13] (parasite line B).
